Data as given in PubChem BioAssay (NCATS).
Inconclusive results are not listed. Where a call stands in place of a potency, no number is given. Activity calls are given as the source filed them. Calls come from the whole dose curve; as a rule, active = well fitted cell-killing curve with a large enough effect; inconclusive = small, poorly fitted or top-dose-only effect, or effect the other way; inactive = no such curve, though single readings can be large or run the other way.

Assay: Viability qHTS for spleen associated tyrosine kinase inhibitor (SYKi) naive MV4-11 cells (AID 1963823); note: nearly all actives have a fitted effect of over 40% in size
Conditions: MV4-11 AML viability, CellTiter-Glo luminescence, 72 h; series mostly up to 45 µM
Procedure, shortened: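 Read-out: CellTiter-Glo luminescence. Exposure: 72 hr, 37 C, 5% CO2, 95% humidity. Cells: MV4-11 without SYK inhibitor history, 500/well, qHTS format.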
Potency is the fitted concentration of half-maximal effect.

Row | SMILES | Potency | viability (% of control)
1 | COc1ccc(/C=C/C(=O)O[C@H]2[C@@H]3C=CO[C@@H](O[C@@H]4O[C@H](CO)[C@@H](O)[C@H](O)[C@H]4O)[C@@H]3[C@@]3(CO)O[C@@H]23)cc1O | inactive | 
2 | C=CC(C)(O)CC/C=C(\C)C(=O)OC1C(O)C(CO)OC(OC(=O)C23CCC(C)(C)CC2C2=CCC4C5(C)CCC(OC6OC(COC7OCC(OC(C)=O)C(O)C7OC7OC(COC(C)=O)C(O)C(O)C7OC(C)=O)C(O)C(O)C6OC6OCC(O)C(O)C6O)C(C)(C)C5CCC4(C)C2(C)C(O)C3O)C1OC1OCC(OC2OCC(O)C(OC3OCC(O)C(O)C3O)C2O)C(O)C1O (centres undefined) | 0.631 µM (active) | 
3 | Cc1cc(-c2ncc(-c3cccnc3)cc2/C=C/c2ccccc2)cnc1-c1cccnc1 | inactive | 
4 | Cc1cc(C(=O)N2Cc3cnn(C)c3Nc3ccccc32)ccc1CNC(=O)N1CCN(Cc2cc(O)cc(O)c2)CC1 | inactive | 
5 | C=C[C@]1(C)C=C2CCC3C(C)(CCC[C@@]3(C)C(=O)O)C2CC1 (some centres undefined) | inactive | 
6 | C[C@@H]1C[C@H](O)/C=C/[C@H](O)[C@@H](O)CC(=O)O1 | inactive | 
7 | C/C(CO)=C1/CCC23COC(C2)C(O)(C(=O)O)CCC13 (centres undefined) | inactive | 
8 | COc1cc(Nc2nc3c(s2)CCCC3c2ccc(F)cc2)ccc1-n1cnc(C)c1 (centres undefined) | 3.66 µM (active) | 
9 | COC(=O)C1=CO[C@@H](O[C@@H]2O[C@H](CO)[C@@H](O)[C@H](O)[C@H]2O)[C@H]2[C@@H]1C=C[C@@]21C=C([C@H](C)O)C(=O)O1 | inactive | 
10 | COc1cc(C(C)=O)ccc1O[C@@H]1O[C@H](CO[C@@H]2OC[C@@H](O)[C@H](O)[C@H]2O)[C@@H](O)[C@H](O)[C@H]1O | inactive | 
11 | C[C@@H]1CN(CCCn2c3ccccc3c3ccccc32)C[C@H](C)N1 | 23.7 µM (active) | 
12 | C=Cc1ccc(O[C@@H]2O[C@H](CO[C@@H]3O[C@@H](C)[C@H](O)[C@@H](O)[C@H]3O)[C@@H](O)[C@H](O)[C@H]2O)cc1 | inactive | 
13 | C=C1C(O)CC2C(C(=O)O)=COC(O[C@@H]3O[C@H](COC(=O)/C=C/c4ccc(O)cc4)[C@@H](O)[C@H](O)[C@H]3O)C12 (some centres undefined) | inactive | 
14 | CC1CCC2(NC1)OC1C(=O)C3C4CCC5CC(O[C@@H]6O[C@H](CO)[C@@H](O)[C@H](O)[C@H]6O[C@@H]6O[C@@H](C)[C@H](O)[C@@H](O)[C@H]6O)CCC5(C)C4CCC3(C)C1C2C (some centres undefined) | inactive | 
15 | CC1OC(OC2C(CO)OC(OCC3OC(OC(=O)C45CCC(C)(C)CC4C4=CCC6C7(C)CCC(OC8OC(C(=O)O)C(O)C(OC9OC(CO)C(O)C(O)C9O)C8O)C(C)(C)C7CCC6(C)C4(C)CC5)C(O)C(O)C3O)C(O)C2O)C(O)C(O)C1O (centres undefined) |  | 92.6% [at 9.25 µM] (inactive)
16 | CC1=CC(=O)OC(C)(CC(C)(O)C(=O)O)C1 (centres undefined) | inactive | 
17 | CCC(C)CNCC(=O)N1CCC2SC=CC2C1COc1cccc(C)c1 (centres undefined) | 11.6 µM (active) | 
18 | CC1=CC(=O)CC(C)(C)C1(O)CCC(C)O (centres undefined) | inactive | 
19 | O=c1cc[nH]c(=S)[nH]1 | inactive | 
20 | C/C1=C\CCC2=CC(OC2=O)C(C)(C)/C=C/C1=O (centres undefined) | 4.61 µM (active) | 
21 | CCOc1cc(CC(=O)NC(CC(C)C)c2ccccc2N2CCCCC2)ccc1C(=O)O (centres undefined) | inactive | 
22 | Oc1cc(CNC(=S)/C=C/c2cc(O)c(O)c(Br)c2)cc(O)c1O | 1.84 µM (active) | 
23 | C[C@@H]1O[C@@H](OC(=O)Cc2ccccc2)[C@H](O)[C@H](O)[C@H]1O | inactive | 
24 | O=C(c1ccc(-c2ccc(Cl)cc2)o1)N(Cc1ccccn1)c1ccc(N2CCNCC2)cc1 | 13 µM (active) | 
25 | CC1(C)CC[C@]2(C(=O)O[C@@H]3O[C@H](CO)[C@@H](O)[C@H](O)[C@H]3O)CC[C@]3(C)C(=CCC4[C@@]5(C)CC[C@H](O[C@@H]6O[C@H](C(=O)O)[C@@H](O[C@@H]7O[C@H](CO)[C@@H](O)[C@H](O)[C@H]7O)[C@H](O)[C@H]6O[C@@H]6O[C@H](CO)[C@@H](O)[C@H](O)[C@H]6O)C(C)(C)C5CC[C@]43C)C2C1 (some centres undefined) |  | 93% [at 9.25 µM] (inactive)
26 | C=C1CC23CC1CCC2C12OC(=O)C(C)(CCC1O)C2C3C(=O)O (centres undefined) | inactive | 
27 | CCOC(=O)c1cc(C#N)c(N2CCC(C(=O)NS(=O)(=O)Cc3ccccc3)CC2)nc1C | inactive | 
28 | COc1c(C)c(OCC(O)C(C)(C)O)cc2c1CNC2=O (centres undefined) | inactive | 
29 | CN1CCN(CCCN2c3ccccc3Sc3ccc(S(=O)(=O)N(C)C)cc32)CC1 | 11.9 µM (active) | 
